Laboratory results as given in PubChem BioAssay.
Records with an inconclusive call do not appear. The source made the active and inactive calls.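 The calls were made as follows, unless noted: active = RAM network inhibition above 8.4% in each of two replicates, 3 SD over the compound average; inconclusive = above 8.4% inhibition in only one replicate; inactive = 8.4% inhibition or less in each replicate.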

Key:
[1] = Her2 expression decrease, cell viability multiplex – SKBR3 breast tumor cells, AlphaScreen, ATP viability, primary screen (AID 461;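 active = Her2 level under about 52% in both replicate screens, with viability over 70% of control, limit read from the data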;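 as to Her2 level: lower value means less Her2 protein in the cells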;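 as to viability: percent of carrier control wells set as 100% viability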); details: SKBR3 Her2 protein level, 18-24 h, measured here: SKBR3 viability, ATP luminescence, at 10 µM
[2] = target: Receptor tyrosine-protein kinase erbB-2 (Homo sapiens) (UniProt P04626); test: as above; details: 18-24 h, at 10 µM, stronger effect = lower value
[3] = reduced viability of SK-BR-3 breast cancer cells – cell-based, 24 h, human, pilot screen (AID 572;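 active = viability at or below 10% of carrier control in both of two separate runs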;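 also: compound exposure lasted between 18 and 24 h rather than exactly 24 h; 100% = carrier-treated control wells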); details: SK-BR-3 viability, CellTiter-Glo luminescence, at 10 µM, stronger effect = lower value
[4] = HUVEC growth inhibition – cell-based, human, primary screen (AID 575;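 active = viability at or below 30% in both replicate assays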;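 also: 100% = median of untreated cell wells with 0.1% DMSO on each plate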); details: HUVEC proliferation, CellTiter-Glo luminescence, 72 h; at 10 µM; stronger effect = lower value
[5] = H69AR cell proliferation blockers – human, duplicate replicates, primary screen (AID 580;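 active = viability at or under a set limit in both replicates, limit being median viability minus 3 SD, cut at about 48% in these data, passing the limit was not always enough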;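 also: 100% = mean luminescence of untreated wells and 0% = no signal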); details: H69AR lung tumor cells viability, ATP luminescence, 72 h; at 10 µM; stronger effect = lower value
[6] = MRP1 drug-resistance reversers in H69AR cells – cell-based, doxorubicin co-treatment, pilot screen (AID 601;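 active = viability loss from added drug above about 55%, and viability with drug at most 40%, in both replicates, limit read from the data, passing the limit was not always enough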); details: CellTiter-Glo, 72 h, at 10 µM; for differential viability (reversal): stronger effect = higher value
[7] = yeast transport mutant growth inhibition pilot in 384-well plates, post-Golgi transport modulator project (AID 636; in the data active = inhibition above about 31%); details: absorbance 615 nm, about 18 h, stronger effect = higher value
[8] = growth suppression of yeast trafficking mutant, preliminary HTS, modulators of trafficking downstream of Golgi apparatus project, 1536-format plate, OD 615 nm (AID 637; in the data active = inhibition above about 30%); details: yeast transport mutant growth, absorbance 615 nm, 18 h; stronger effect = higher value
[9] = S. cerevisiae growth inhibition in permissive medium (OD615), pilot counter-assay for S. cerevisiae lifespan shortening project, permissive growth control (AID 705;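 active = growth inhibition above 25% in both replicates, a cutoff set 3 SD above the mean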); details: OD615, 24 h, at 10 µM, stronger effect = higher value
[10] = S. cerevisiae growth inhibition in restrictive medium, OD615, pilot screen, restrictive growth control, yeast lifespan reduction project (AID 706;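 active = growth inhibition above a set limit, 3 SD over mean compound inhibition, in both replicates, cut at about 43% in these data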;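 also: modified DeaD lifespan yeast strain shifted to restrictive glucose medium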); details: OD615, 48 h, at 10 µM, stronger effect = higher value
[11] = doxorubicin toxicity protection in MRP-1 cells – H69AR cells, CellTiter-Glo, duplicate, MRP-1 activator project, pilot screen (AID 807;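 active = viability increase at or above a cutoff of the median across tested compounds plus 3 SD, cut at about 8.5% in these data, passing the limit was not always enough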;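 also: compound pretreatment 18-22 h then 72 h combined with doxorubicin; 0% = doxorubicin alone and 100% = vehicle without doxorubicin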); details: H69AR viability with doxorubicin, CellTiter-Glo luminescence; at 10 µM; stronger effect = higher value
[12] = viability of HCT116 without oncogenic beta-catenin – human colon tumor cells, pilot screen (AID 823;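 active = cell viability at or below a set limit in both duplicate runs, the limit being the all-compound median minus 4 SD, cut at about 23% in these data, passing the limit was not always enough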;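 also: 0% = wells killed by 20 µM Hyamine and 100% = untreated DMSO cell wells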); details: HCT116 beta-catenin knockout viability, CellTiter-Glo, 60 h; at 10 µM; stronger effect = lower value
[13] = viability of PTEN-null HCT116 cells – cell-based, HCT116 clonal line, CellTiter-Glo, pilot screen (AID 824;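 active = viability at or below 27.92% in each of two runs, the all-compound median minus 4 SD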;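 also: 0% = 20 µM Hyamine control and 100% = vehicle cell control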); details: HCT116 PTEN-deleted viability, 60 h, at 10 µM, stronger effect = lower value
[14] = RAM pathway blockade in budding yeast – dse1pr::URA3 reporter, 5-FOA selection, pilot screen (AID 869;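 active = inhibition over a set limit, the all-compound mean plus 3 SD, in both replicate runs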;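 also: 0% = DMSO wells with no growth and 100% = 10 µM 1-NA-PP1 with full growth; RAM network block rescues cells from 5-FOA so hits raise OD615 growth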); details: S. cerevisiae dse1pr::URA3 5-FOA growth, OD615, 2 d; at 10 µM; stronger effect = higher value; strain carries analog-sensitive mutant Cbk1 kinase
[15] = RAM signaling pathway blockade in yeast – S. cerevisiae, Pdr1DBD-CYC8 efflux-inhibited sensitized strain, primary screen (AID 1298);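 also: 0% = DMSO untreated cells without growth and 100% = 10 µM 1-NA-PP1 full growth; higher means more yeast growth rescued from 5-FOA killing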; details: S. cerevisiae cbk1-as DSE1-URA3 strain, 5-FOA growth OD615, 2 d; at 50 µM; stronger effect = higher value
[16] = H69AR cells + 2 uM doxorubicin, measured here: viability with 2 uM doxorubicin, stronger effect = lower value
[17] = H69AR cells, compound alone cytotoxicity

Chain of Receptor tyrosine-protein kinase erbB-2 (Homo sapiens) (P04626 whole entry, looked up): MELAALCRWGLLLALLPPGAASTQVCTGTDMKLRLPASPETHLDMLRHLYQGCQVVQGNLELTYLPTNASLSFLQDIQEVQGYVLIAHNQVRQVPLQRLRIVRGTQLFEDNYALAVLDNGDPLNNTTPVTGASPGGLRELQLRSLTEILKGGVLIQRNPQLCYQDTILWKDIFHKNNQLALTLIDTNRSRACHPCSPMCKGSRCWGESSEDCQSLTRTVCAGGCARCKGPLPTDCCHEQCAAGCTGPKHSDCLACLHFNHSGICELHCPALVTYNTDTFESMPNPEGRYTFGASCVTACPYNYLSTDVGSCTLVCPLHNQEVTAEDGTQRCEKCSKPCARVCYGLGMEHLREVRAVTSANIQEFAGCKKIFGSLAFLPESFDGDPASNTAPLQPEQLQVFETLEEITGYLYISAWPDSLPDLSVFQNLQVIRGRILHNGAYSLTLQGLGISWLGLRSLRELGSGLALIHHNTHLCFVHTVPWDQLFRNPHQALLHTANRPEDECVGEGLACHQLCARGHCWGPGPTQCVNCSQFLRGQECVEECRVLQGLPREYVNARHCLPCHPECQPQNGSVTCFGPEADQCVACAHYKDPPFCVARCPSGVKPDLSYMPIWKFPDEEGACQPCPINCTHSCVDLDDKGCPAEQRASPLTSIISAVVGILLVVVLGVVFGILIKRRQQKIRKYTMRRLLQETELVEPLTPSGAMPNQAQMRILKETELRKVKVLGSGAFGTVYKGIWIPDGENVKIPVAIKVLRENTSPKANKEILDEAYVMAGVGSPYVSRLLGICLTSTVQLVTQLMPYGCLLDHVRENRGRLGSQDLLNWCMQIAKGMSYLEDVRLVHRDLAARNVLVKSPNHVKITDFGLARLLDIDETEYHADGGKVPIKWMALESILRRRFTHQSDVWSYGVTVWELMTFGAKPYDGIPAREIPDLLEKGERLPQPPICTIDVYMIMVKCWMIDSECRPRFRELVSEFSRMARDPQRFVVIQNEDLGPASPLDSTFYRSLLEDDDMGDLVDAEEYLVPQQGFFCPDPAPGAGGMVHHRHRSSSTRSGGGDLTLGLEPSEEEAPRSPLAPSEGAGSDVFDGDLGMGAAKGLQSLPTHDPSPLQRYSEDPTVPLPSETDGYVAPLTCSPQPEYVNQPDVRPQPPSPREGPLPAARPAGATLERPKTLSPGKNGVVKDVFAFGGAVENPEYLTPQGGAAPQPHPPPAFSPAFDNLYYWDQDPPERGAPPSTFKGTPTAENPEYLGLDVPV

| SMILES | viability [1] | Her2 level [2] | viability [3] | viability [4] | viability [5] | differential viability (reversal) ([6]; H69AR cells + 2 uM doxorubicin) | viability [6, 16] | viability [6, 17] | inhibition [7] | inhibition [8] | growth inhibition [9] | growth inhibition [10] | viability increase [11] | viability [12] | viability [13] | inhibition [14] | RAM network inhibition [15] |
| --- | --- | --- | --- | --- | --- | --- | --- | --- | --- | --- | --- | --- | --- | --- | --- | --- | --- |
| Cc1cccc(-n2ncc3c(NCCCO)ncnc32)c1 | 95.5% | 118% (inactive) | 95.5% (inactive) | 86.4% (inactive) | 88.3% (inactive) | 7.59% (inactive) | 80.7% | 88.3% | 2.4% (inactive) | -2.5% (inactive) | -12.1% (inactive) | -8.93% (inactive) | 0.27% (inactive) | 112% (inactive) | 104% (inactive) | 0.64% (inactive) | -0.67% (inactive) |
| O=C(c1ccc(CSCc2ccccc2F)o1)N1CCN(c2ccc(N3CCOCC3)nn2)CC1 | 84.5% | 76% (inactive) | 84.5% (inactive) | 54.7% (inactive) | 79.7% (inactive) | -5.4% (inactive) | 85% | 79.7% | 0.9% (inactive) | -0.17% (inactive) | 1.75% (inactive) | 17.4% (inactive) | -4.06% (inactive) | 83.6% (inactive) | 89.7% (inactive) | 1.54% (inactive) | 2.93% (inactive) |
| Cc1cc(=O)oc2c1c(C)nn2-c1ccc(C(=O)OC(C)C)cc1 | 83.5% | 83.5% (inactive) | 83.5% (inactive) | 99% (inactive) | 96.9% (inactive) | 2.41% (inactive) | 94.5% | 96.9% | -0.13% (inactive) | 1.15% (inactive) | -4.51% (inactive) | 3.34% (inactive) | -3.1% (inactive) | 97.3% (inactive) | 87.4% (inactive) | 0.78% (inactive) | 1.04% (inactive) |
| CCOCCCNC(=O)C(NC(=O)c1ccccn1)c1ccc(C)cc1 (stereo not given) | 94.5% | 120% (inactive) | 94.5% (inactive) | 104% (inactive) | 106% (inactive) | 8.57% (inactive) | 97.3% | 106% | -2.6% (inactive) | 1.9% (inactive) | -4.42% (inactive) | 1.57% (inactive) | -0.13% (inactive) | 108% (inactive) | 97.3% (inactive) | 0.07% (inactive) | 0.36% (inactive) |
| CCOc1ccc(S(=O)(=O)n2c(C)nc3ccccc32)cc1 | 93% | 112% (inactive) | 93% (inactive) | 65.8% (inactive) | 71.2% (inactive) | -45.5% (inactive) | 117% | 71.2% | 0.51% (inactive) | 5.67% (inactive) | -11.5% (inactive) | 0.25% (inactive) | 1.02% (inactive) | 98.2% (inactive) | 96.2% (inactive) | 1.31% (inactive) | 1.31% (inactive) |
| COc1ccc(NC(=O)C2Cc3ccccc3C(=O)O2)cc1 (stereo not given) | 90% | 92.5% (inactive) | 90% (inactive) | 104% (inactive) | 91.8% (inactive) | 5.95% (inactive) | 85.9% | 91.8% | -2.53% (inactive) | -1.67% (inactive) | 1.22% (inactive) | 1.67% (inactive) | 0.31% (inactive) | 105% (inactive) | 104% (inactive) | 1.79% (inactive) | 3.16% (inactive) |
| O=C(c1cccc(F)c1)N1CCc2ccccc21 | 96.5% | 80% (inactive) | 96.5% (inactive) | 91.2% (inactive) | 98.9% (inactive) | 3.25% (inactive) | 95.6% | 98.9% | -5.14% (inactive) | 0.98% (inactive) | -19.5% (inactive) | -20.4% (inactive) | -5.03% (inactive) | 86.3% (inactive) | 96% (inactive) | 0.88% (inactive) | 2.7% (inactive) |
| Cc1nc2sc(C(c3cccs3)N3CCOCC3)c(O)n2n1 (stereo not given) | 90% | 100% (inactive) | 90% (inactive) | 94.8% (inactive) | 88.6% (inactive) | -4.79% (inactive) | 93.4% | 88.6% | -7.73% (inactive) | -0.83% (inactive) | -7.23% (inactive) | -11.9% (inactive) | -0.31% (inactive) | 107% (inactive) | 94.2% (inactive) | 1.54% (inactive) | 1.99% (inactive) |
| CCN1CCN(C(=O)c2cn(CC)c3ccc(S(=O)(=O)N(C)C)cc3c2=O)CC1 | 85.5% | 104% (inactive) | 85.5% (inactive) | 100% (inactive) | 107% (inactive) | 11% (inactive) | 96.5% | 107% | 0% (inactive) | -1% (inactive) | -7.52% (inactive) | -18% (inactive) | -2.35% (inactive) | 101% (inactive) | 93.7% (inactive) | 2.08% (inactive) | -1.09% (inactive) |
| CC1=C(C(=O)Nc2ccccc2)C(c2ccccn2)n2nc(CCCO)nc2N1 (stereo not given) | 94.5% | 105% (inactive) | 94.5% (inactive) | 101% (inactive) | 95.6% (inactive) | 1.47% (inactive) | 94.1% | 95.6% | -5.73% (inactive) | -3.33% (inactive) | -14.1% (inactive) | -8.68% (inactive) | -0.39% (inactive) | 96.3% (inactive) | 92.9% (inactive) | 1.56% (inactive) | 5.48% (inactive) |
